Measurements from the supplement of paper PMC8728848.
The full list was thinned out, with the strongest signals kept by preference.

How the values were obtained:
Assay in all cases: glycan array binding signal (z-score within array); higher = stronger binding
Settings in all cases: glycan notation: IUPAC condensed, linker removed
[1] = molecular target: Fuc(a1-2)Gal(b1-3)GalNAc(b1-4)[Neu5Ac(a2-3)]Gal(b1-4)Glc
Summary of the method: (§1)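 From the Consortium for Functional Glycomics database, 3228 arrays were curated, keeping only those whose protein sequence was available. Binding is given as a within-array Z-score averaged across arrays sharing a protein sequence and across linkers. Negative Z-scores can be read as non-binding.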

[2] = molecular target: Fuc(a1-2)Gal(b1-3)GlcNAc
Summary of the method: as §1

[3] = molecular target: Fuc(a1-2)Gal(b1-3)GlcNAc(b1-3)Gal(b1-4)Glc
Summary of the method: as §1

[4] = molecular target: Fuc(a1-2)Gal(b1-3)[Fuc(a1-4)]GlcNAc(b1-2)Man(a1-3)[Fuc(a1-2)Gal(b1-3)[Fuc(a1-4)]GlcNAc(b1-2)Man(a1-6)]Man(b1-4)GlcNAc(b1-4)[Fuc(a1-6)]GlcNAc(b1-4)[Fuc(a1-6)]GlcNAc
Summary of the method: as §1

[5] = molecular target: Fuc(a1-2)Gal(b1-4)GlcNAc
Summary of the method: as §1

[6] = molecular target: Fuc(a1-2)Gal(b1-4)GlcNAc6S
Summary of the method: as §1

[7] = molecular target: Fuc(a1-2)Gal(b1-4)[Fuc(a1-3)]GlcNAc(b1-3)Gal(b1-4)[Fuc(a1-3)]GlcNAc(b1-3)Gal(b1-4)[Fuc(a1-3)]GlcNAc
Summary of the method: as §1

[8] = molecular target: Fuc(a1-2)Gal6S(b1-4)Glc
Summary of the method: as §1

[9] = molecular target: Fuc(a1-2)[Gal(a1-3)]Gal(b1-4)GlcNAc
Summary of the method: as §1

[10] = molecular target: Fuc(a1-2)[Gal(a1-3)]Gal(b1-4)GlcNAc(b1-2)Man
Summary of the method: as §1

[11] = molecular target: Fuc(a1-2)[Gal(a1-3)]Gal(b1-4)[Fuc(a1-3)]Glc
Summary of the method: as §1

[12] = molecular target: Fuc(a1-2)[GalNAc(a1-3)]Gal(b1-3)GlcNAc(b1-6)GalNAc
Summary of the method: as §1

[13] = molecular target: Fuc(a1-2)[GalNAc(a1-3)]Gal(b1-4)GlcNAc(b1-3)GalNAc
Summary of the method: as §1

[14] = molecular target: Fuc(a1-3)[Gal3S(b1-4)]GlcNAc6S
Summary of the method: as §1

[15] = molecular target: Fuc(a1-3)[GalNAc(b1-4)]GlcNAc
Summary of the method: as §1

[16] = molecular target: Fuc(a1-4)GlcNAc
Summary of the method: as §1

[17] = molecular target: Gal(a1-3)Gal(b1-4)Glc
Summary of the method: as §1

[18] = molecular target: Gal(a1-3)Gal(b1-4)GlcNAc
Summary of the method: as §1

[19] = molecular target: Gal(a1-3)Gal(b1-4)GlcNAc(b1-2)Man
Summary of the method: as §1

[20] = molecular target: Gal(a1-3)Gal(b1-4)GlcNAc(b1-2)Man(a1-3)[Gal(a1-3)Gal(b1-4)GlcNAc(b1-2)Man(a1-6)]Man(b1-4)GlcNAc(b1-4)GlcNAc
Summary of the method: as §1

[21] = molecular target: Gal(b1-3)GalNAc(b1-3)Gal(a1-4)Gal(b1-4)Glc
Summary of the method: as §1

[22] = molecular target: Gal(b1-3)GalNAc(b1-4)Gal(b1-4)Glc
Summary of the method: as §1

[23] = molecular target: Gal(b1-3)GlcNAc(b1-2)Man(a1-3)[Gal(b1-3)GlcNAc(b1-2)Man(a1-6)]Man(b1-4)GlcNAc(b1-4)GlcNAc
Summary of the method: as §1

[24] = molecular target: Gal(b1-3)GlcNAc(b1-3)GalNAc
Summary of the method: as §1

[25] = molecular target: Gal(b1-3)[Fuc(a1-4)]GlcNAc(b1-2)Man
Summary of the method: as §1

[26] = molecular target: Gal(b1-4)GlcNAc(a1-6)Gal(b1-4)GlcNAc
Summary of the method: as §1

[27] = molecular target: Gal(b1-4)GlcNAc(b1-2)Man(a1-3)Man(b1-4)GlcNAc(b1-4)GlcNAc
Summary of the method: as §1

B1: PX14343C-bfa-541-26-541 (Bacteroides fragilis) (protein)
chain: KAPLDEIADDSFWSDETLVKYYVNDLYSEISVDGLQLQENRSDNSVSAQRDKYRASWFKFNYDMVSASDPQDDDVWEDYYVKVRKCNRFFERIGTSTIEESEKSRLTGEVHFLRAMFYFEMVKRYGGVILLDKVLTMEDNWEIPRSSEKECYDFILEDLKKATEMLPASYGSREKGRATKGAAYALKSRVELYDKRYEDVIKSCAEVYKLGYELVDGTTPEKYRSIWWTTNKDNKEIIFDVQYKSPDVYNNMMVCNMVTYINDKYGDRGWGGLGPTQELIDAFEMADGTPATQYSQAPADQVFDINTCGIYEGREPRFYANIVFHGSQIFFNADKGAVTVDRYLMDTPDKGDGSLTGYNVWKWIDYDNYNYPYAGAGSPDFSTNWIILRYAEIYLNDAEARLETGDVEGARKAVNMIRQRVGLPDLTESDPEKLRELIRKERRIEFAFEEQRFYDVRRWKIGPETQTTLHGVRFVSPTEFKVTKTDIRTWNDRLYLTPVPHDEIVRSSVLKQNLGY
glycan array binding signal (z-score) [1]: 1.52 | glycan array binding signal (z-score) [2]: 0.399 | glycan array binding signal (z-score) [3]: -0.05 | glycan array binding signal (z-score) [4]: 0.403 | glycan array binding signal (z-score) [5]: -0.892 | glycan array binding signal (z-score) [6]: -0.542 | glycan array binding signal (z-score) [7]: -0.071 | glycan array binding signal (z-score) [8]: 3.12 | glycan array binding signal (z-score) [9]: -0.674 | glycan array binding signal (z-score) [10]: -0.447 | glycan array binding signal (z-score) [11]: -0.83 | glycan array binding signal (z-score) [12]: 0.051 | glycan array binding signal (z-score) [13]: 0.855 | glycan array binding signal (z-score) [14]: -0.963 | glycan array binding signal (z-score) [15]: 0.848 | glycan array binding signal (z-score) [16]: -0.619 | glycan array binding signal (z-score) [17]: -0.559 | glycan array binding signal (z-score) [18]: 7.53 | glycan array binding signal (z-score) [19]: -1.04 | glycan array binding signal (z-score) [20]: 2.85 | glycan array binding signal (z-score) [21]: -0.233 | glycan array binding signal (z-score) [22]: -0.284 | glycan array binding signal (z-score) [23]: 2.98 | glycan array binding signal (z-score) [24]: 0.08 | glycan array binding signal (z-score) [25]: -0.63 | glycan array binding signal (z-score) [26]: 8.35 | glycan array binding signal (z-score) [27]: 0.345
